Assay results reported in PubChem BioAssay (NCI).
Values joined by “and” are separate entries in the source; they are usually repeats but may differ in a detail not shown here. Identical values can stand only once. The panel holds about 79,000 compounds, 15% with a hit somewhere; the sample as a whole holds those more often. Where a structure was tested more than once in an assay, its records may differ in their call. Active and inactive are the calls of the source. Rule as the data show it: active = growth inhibition above about 70%; inactive = the rest.

Legend:
[1] = NCI Yeast Anticancer Drug Screen. Data for the rad50 strain (AID 155);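 also: 0% = growth of vehicle-only cultures of the same strain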; conditions: S. cerevisiae rad50 strain growth inhibition, stronger effect = higher value
Procedure, shortened: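 Relative growth inhibition (compound vs vehicle) was measured in yeast with a defined repair-gene alteration.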

[2] = NCI Yeast Anticancer Drug Screen. Data for the mec2-1 strain (AID 157); conditions: S. cerevisiae mec2-1 strain, stronger effect = higher value
Procedure, shortened: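 Cells of the genetically defined mec2-1 yeast strain are incubated with test compound. Inhibition of growth is calculated against vehicle-treated controls.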

[3] = NCI Yeast Anticancer Drug Screen. Data for the sgs1 mgt1 strain (AID 161);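 also: 0% = growth of cultures given vehicle only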; conditions: S. cerevisiae sgs1 mgt1 strain, stronger effect = higher value
Procedure, shortened: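 Genetically altered yeast, compound exposure, growth inhibition relative to vehicle.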

[4] = NCI Yeast Anticancer Drug Screen. Data for the cln2 rad14 strain (AID 165);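 also: 0% = growth equal to vehicle treated cultures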; conditions: S. cerevisiae cln2 rad14 strain, stronger effect = higher value
Procedure, shortened: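 The screen exposed genetically defined yeast (cln2 rad14) to test compounds and scored growth inhibition relative to vehicle-treated controls.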

[5] = NCI Yeast Anticancer Drug Screen. Data for the bub3 strain (AID 167); conditions: S. cerevisiae bub3 mutant strain, stronger effect = higher value
Procedure, shortened: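 Screening used yeast with an engineered genetic alteration affecting cell cycle control. Compound-exposed cultures were compared with vehicle cultures, and reduced growth was taken as inhibition.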

[6] = NCI Yeast Anticancer Drug Screen. Data for the mlh1 rad18 strain (AID 175); conditions: S. cerevisiae mlh1 rad18 strain growth inhibition, stronger effect = higher value
Procedure, shortened: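 Compound-treated yeast growth, normalised to vehicle controls. Strain bears defined DNA repair mutations.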

[7] = at 5.0 µM (retest, dose inferred, filed as 0.5)
[8] = at 50.0 µM (retest, dose inferred, filed as 5.0)

Measured: growth inhibition

Oc1ccc(N=Nc2ccccn2)c(O)c1
-174% (inactive) and 98% (active): [1]; [7]
-127% (inactive) and 100% (active): [6]; [7]
inactive: [3]; [7] -67% and 19% | [4]; [7] -66% and 42% | [5]; [7] -67% and 42%
-53% (inactive) and 99% (active): [2]; [7]
active: [1]; [8] 94% and 98% | [1]; at 50.0 µM 98.5% and 88.8% | [2]; [8] 97% and 99% | [2]; at 50.0 µM 98.5% and 90.5% | [3]; [8] 94% and 97% | [3]; at 50.0 µM 98.2% and 91.2% | [4]; [8] 94% and 98% | [4]; at 50.0 µM 96% and 86.2% | [5]; [8] 96% | [5]; at 50.0 µM 97.5% and 89.8% | [6]; [8] 95% and 99% | [6]; at 50.0 µM 98.4% and 89%

CC(=O)OCC1OC(n2c(=S)n(-c3ccccc3)c(=O)c3ccccc32)C(OC(C)=O)C(OC(C)=O)C1OC(C)=O (centres undefined)
inactive: [1]; [7] 27% | [1]; [8] 27% | [1]; at 50.0 µM 8.65% and -2.35% | [2]; [7] 14% | [2]; [8] 14% | [2]; at 50.0 µM -27.1% and 5.4% | [3]; [7] 11% | [3]; [8] 11% | [3]; at 50.0 µM 6.3% and -28.1% | [4]; [7] 17% | [4]; [8] 17% | [4]; at 50.0 µM 9.15% and -3.95% | [5]; [7] 6% | [5]; [8] 6% | [5]; at 50.0 µM 58.9% and -30.1% | [6]; [7] 7% | [6]; [8] 7% | [6]; at 50.0 µM 12.2% and -0.5%

c1cc2c3c(c1)ccc1cccc(c13)COC2
inactive: [1]; [7] -21% and -2% | [2]; [7] -6% and 9% | [3]; [7] -4% and -10% | [3]; [8] 20% and 58% | [4]; [7] -42% and 4% | [4]; [8] -7% and 27% | [5]; [7] -13% and -12% | [5]; [8] 10% and 65% | [6]; [7] -19% and -11%
-8% (inactive) and 75% (active): [2]; [8]
47.5% (inactive) and 95.8% (active): [3]; at 50.0 µM
56.5% (inactive) and 98.2% (active): [6]; at 50.0 µM
active: [1]; at 50.0 µM 86.3% and 98% | [5]; at 50.0 µM 88.2% and 94.9%
9% (inactive) and 89% (active): [6]; [8]
10% (inactive) and 85% (active): [1]; [8]
51.1% (inactive) and 96.7% (active): [2]; at 50.0 µM
69.2% (inactive) and 96.5% (active): [4]; at 50.0 µM

O=C(NC(C(=O)O)c1ccccc1)OCc1ccccc1 (centres undefined)
-12.2% (inactive) and 88% (active): [4]; at 50.0 µM
inactive: [1]; [7] -3% | [1]; [8] -3% | [1]; at 50.0 µM -3% and -15.4% and 0.9% | [2]; [7] 1% | [2]; [8] 0% | [2]; at 50.0 µM -28.1% and -22.8% and 0.9% | [3]; [7] -1% | [3]; [8] -2% | [3]; at 50.0 µM -23.6% and -3.2% | [4]; [7] 1% | [4]; [8] -2% | [5]; [7] -1% | [5]; [8] -2% | [5]; at 50.0 µM -8.4% and 21.4% | [6]; [7] 3% | [6]; [8] -1% | [6]; at 50.0 µM -7.9% and 2.55% and 48.3%

CN(C)/C=C1\CCc2ccc([N+](=O)[O-])cc2C1=O
inactive: [1]; [7] 19% | [1]; [8] 21% | [1]; at 50.0 µM 6.9% | [2]; [7] 17% | [2]; [8] 25% | [2]; at 50.0 µM 0.45% | [3]; [7] 24% | [3]; [8] 29% | [3]; at 50.0 µM 16.4% | [4]; [7] 31% | [4]; [8] 17% | [4]; at 50.0 µM 12.1% | [5]; [7] 26% | [5]; [8] 19% | [5]; at 50.0 µM 21.4% | [6]; [7] 29% | [6]; [8] 35% | [6]; at 50.0 µM -28.4%

CCN(CC)CCNc1n[n+]([O-])c2cc([N+](=O)[O-])ccc2[n+]1[O-]
inactive: [1]; [7] 31% | [2]; [7] 5% | [2]; [8] 48% | [2]; at 50.0 µM 58.8% and 52.6% | [3]; [7] 16% | [4]; [7] 32% | [4]; [8] 63% | [4]; at 50.0 µM 48% and 41% | [5]; [7] -7% | [5]; [8] 67% | [5]; at 50.0 µM 43.7% and 45.1% | [6]; [7] 24%
active: [1]; [8] 88% | [1]; at 50.0 µM 80.5% and 79% | [3]; [8] 76% | [3]; at 50.0 µM 73.5% and 71% | [6]; [8] 85% | [6]; at 50.0 µM 79.3% and 80.5%

CC(=O)[O-].[O-]c1c(Cl)cc(Cl)cc1/C=N/Nc1ccccn1.[Zn+2]
inactive: [1]; [7] 5% | [2]; [7] 16% | [3]; [7] 4% | [4]; [7] -1% | [5]; [7] -4% | [5]; at 50.0 µM 37.2% | [6]; [7] 3%
active: [1]; [8] 93% | [1]; at 50.0 µM 96.5% | [2]; [8] 96% | [2]; at 50.0 µM 87.8% | [3]; [8] 96% | [3]; at 50.0 µM 98.1% | [4]; [8] 93% | [4]; at 50.0 µM 95.5% | [5]; [8] 96% | [6]; [8] 93% | [6]; at 50.0 µM 97%

COC(=O)[C@@H](NS(=O)(=O)CC12CCC(CC1)C2(C)C)C(C)(C)C
active: [3]; [8] 70% | [6]; [8] 83%
inactive: [1]; [7] 2% | [1]; [8] 50% | [1]; at 50.0 µM 14.2% | [2]; [7] 1% | [2]; [8] 51% | [2]; at 50.0 µM 26.1% | [3]; [7] 16% | [3]; at 50.0 µM 25.7% | [4]; [7] 6% | [4]; [8] 48% | [4]; at 50.0 µM 21.4% | [5]; [7] 0% | [5]; [8] 54% | [5]; at 50.0 µM 10.9% | [6]; [7] 0% | [6]; at 50.0 µM 58.6%
